# The sample as a whole holds a higher share of hits than the screen did.
# RT RNaseH block: inhibitors of HIV-1 reverse transcriptase RNase H; P04585; RT-RNase H RNA/DNA duplex cleavage, fluorescence; inhibition, % at 10 µM; 1.9% of 65,000 active; in the data active = inhibition above about 50%
# RmlCD inh mix: RmlC/RmlD inhibition, mixture screen | RmlC/RmlD coupled enzyme inhibition, 384-well mixture HTS | inhibition, % at 5.5 µM | AID 1532 | 0.39% of 110,000 active; in the data active = inhibition above about 30%, passing the limit was not always enough; inconclusive = no clear call, values can overlap the other calls
# RmlCD fluor art: shows fluorescent artifact in RmlC/RmlD assay, dose-response counter-screen. RmlC/RmlD assay fluorescence artifact counter-screen. calls only. AID 1696. shares compounds with RmlCD inh mix. 96% of 360 active; call rule not given here;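 note: compound alone with no enzyme and no substrates present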
# Numbers without * were called inactive; i = inactive; u = inconclusive; x = not tested or not shown; + = active, no number.
SMILES,RT RNaseH block,RmlCD inh mix,RmlCD fluor art
CCC(C)Oc1nc2ccccc2nc1NS(=O)(=O)c1ccccc1 (stereo unspecified),x,6,x
COc1ccc(NC(=O)COC(=O)[C@@H]2CCCN2C(=O)c2cccs2)c(OC)c1,x,-8,x
CCC1(C)Cc2c(C#N)c(N)sc(=S)c2CO1 (stereo unspecified),26,-10,x
Oc1ccccc1C(=S)N1CCCCCC1,38,4,x
COc1ccc2c3c(c(=O)oc2c1OCC(N)=O)CCCC3,-15,32*,+
COc1ccc(OC)c(C2CC(=O)N3CN(c4ccc(C)c(Cl)c4)CSC3=C2C#N)c1 (stereo unspecified),-6,7,x
COC(=O)c1cc(=O)c2cccc(OC)c2[nH]1,x,x,i
CCCCCCCC(=O)N/N=C/c1ccc(Br)cc1,x,-7,x
Cc1cc(NCCCN2CCOCC2)n2c(nc3ccccc32)c1C#N,-15,71*,+
Nc1ccc2nc(-c3ccc(N)c(Cl)c3)[nH]c2c1,x,40*,+
COCCCn1c(=O)/c(=C\c2ccc(OC(F)F)c(OC)c2)s/c1=C(/C#N)C(=O)NCCOC,x,x,i
CCc1cc2c(=O)c(-c3nc4ccccc4n3C)c(C)oc2c(CN(CC)CC)c1O,x,13,x
Cc1cc(=O)oc2cc(OC(=O)c3ccccc3)ccc12,x,46*,+
COc1ccc2cc(CN(Cc3cccnc3)Cc3nnnn3Cc3ccccc3)c(=O)[nH]c2c1,-14,33*,i
CCCCCCCCN1[C@@H](CC(C)=O)c2cc(C(F)(F)F)ccc2S1(=O)=O,x,-13,x
Cc1occc1C(=O)Nc1nccs1,-2,4,x
COc1ccccc1Oc1ccccc1C(=O)O,x,-7,x
COC(=O)c1ccc2c(c1)C(C)(C)C(/C=C/c1ccc(OC)c(OC)c1OC)=[N+]2C,x,45*,+
CCOC(=O)N1CCC(N2C(=O)c3ccccc3C2Nc2cccnc2)CC1 (stereo unspecified),1,3,x
Cc1cc(NCCN2CCOCC2)n2c(nc3ccccc32)c1C#N,5,20,x
CCOP(=O)(C#CC(C)(C)C)C1(O)CCCCC1 (stereo unspecified),-4,6,x
Cc1ccc2[nH]c3c(=O)n(CCN4CCNCC4)cnc3c2c1,2,-2,x
CN(C(=O)C1CCOC1)c1nnc(-c2ccncc2)s1 (stereo unspecified),-4,48*,+
CC(=O)c1ccc(NC(=S)NC(NC(=O)c2ccco2)C(Cl)(Cl)Cl)cc1 (stereo unspecified),x,10,x
CCNC(=O)c1cc2c(=O)n3cccc(C)c3nc2n(CCc2ccccc2)c1=N,-4,59*,+
SMILES,RT RNaseH block,RmlCD inh mix,RmlCD fluor art
Cc1ccc(-c2nc3cccnc3s2)cc1NS(=O)(=O)c1ccc2c(c1)CCCC2,x,3,x
O=C(Cn1nnc(-c2ccccc2)n1)c1ccccc1,-19,-12,x
O=C1CCC(=O)N1c1nc2nc(-c3ccccc3)cc(-c3ccccc3)n2n1,3,103*,+
CCn1c(SCc2nc3ccccc3[nH]2)nnc1-c1cccnc1,x,-8,x
Cn1c(N)c(C(=O)COC(=O)Cc2ccsc2)c(=O)n(C)c1=O,-6,29,x
CC(=O)Oc1cc2oc(=O)cc(C)c2cc1OC(C)=O,-5,i,x
O=C(Nc1ccc(-c2nc3cc(NC(=O)c4cccs4)ccc3o2)cc1)c1cccs1,x,93*,+
Cc1oc2c(O)c(O)ccc2c(=O)c1-c1cnn(-c2ccccc2)c1,35,-8,x
Cc1nnc(SCCn2c(N3CCN(Cc4ccccc4)CC3)nc3c2c(=O)[nH]c(=O)n3C)s1,0,-86,x
COC(=O)Cc1c(C)c2ccc(OC(=O)c3ccccc3)cc2oc1=O,x,64*,+
CCN1CCN(C(=S)c2ccc(Br)cc2)CC1,x,3,x
CCOc1ccc(OCc2ccc(C(=O)N3CCc4ccccc4C3)o2)cc1,x,-39,x
CCc1c(C)sc(NC(=O)c2cc(-c3ccc(O)cc3)on2)c1C#N,x,19,x
CCOC(=O)c1[nH]c2ccc(OC)cc2c1NC(=O)C(C)N1CCC2(CC1)OCCO2 (stereo unspecified),3,27,x
O=C(COc1ccc(Cl)cc1)Nc1nc(-c2ccc(S(=O)(=O)N3CCOCC3)cc2)cs1,x,-6,x
CCOC(=O)c1c(C)n(-c2ccc(C)cc2)c2c(C(C(C)=O)C(=O)O)c(Br)c(O)c(O)c12 (stereo unspecified),x,9,x
CCOc1ccc(NC(=O)c2ccc(Br)o2)c([N+](=O)[O-])c1,x,0,x
COC(=O)CC(=O)CSc1nc2c(cc1C#N)CCCCC2,3,138*,+
CCOC(=O)c1ccc(-c2ccc(CO)o2)cc1,x,62*,+
CCCC1(CCC)NC(=O)N(CC(=O)Nc2ccccc2OC)C1=O,-3,-15,x
CCOc1ccc(CNC(=O)C2CCN(S(=O)(=O)N3CCCC3)CC2)cc1OC,-20,-16,x
CN(C(=O)C1CCCO1)c1nnc(-c2ccncc2)s1 (stereo unspecified),-1,161*,+
CCCc1[nH]nc2c1C(c1ccc(OC)cc1OC)C(C#N)=C(N)O2 (stereo unspecified),0,3,x
CCc1c(C)c2cc(Cl)c(O)c(CN3CCCCC3)c2oc1=O,-7,114,x
CCOc1cc(-c2nc3c(C)cccn3c2NCC2CCCO2)ccc1O (stereo unspecified),-9,44*,+
SMILES,RT RNaseH block,RmlCD inh mix,RmlCD fluor art
CO/C([O-])=N/c1c[n+](-c2ccc(C)cc2)no1,3,-1,x
CC1(C)CC(=O)C=C(Nc2ccccc2O)C1,-2,2,x
COc1ccc(Oc2c(C)oc3c(CN(C)C)c(O)ccc3c2=O)cc1,-1,23,x
CC(=O)Oc1oc(-c2ccccc2)nc1C=Nc1ccccc1,x,20,x
COc1cccc(/C=C/c2nc3c(cnn3-c3ccccc3)c(=O)[nH]2)c1,x,x,+
CON(C)C(=O)Nc1ccc(Cl)cc1,-6,-7,x
CCOC(=O)c1c(N)sc(C(=O)N(C)C)c1C,-2,-7,x
COc1ccc(-c2nc(C#N)c(N3CCC(C(N)=O)CC3)o2)cc1OC,x,41*,+
Cc1noc(NS(=O)(=O)c2ccc(NC(=O)CSc3nc4c(cc3C#N)CCCC4)cc2)c1C,11,-16,x
CCCc1cc(NCC2CCCO2)n2c(nc3ccccc32)c1C#N (stereo unspecified),x,102*,+
CC1CCCCC1N1CN=C(Nc2nc3ccccc3s2)NC1 (stereo unspecified),x,0,x
CSc1ccc(/C=N/n2nnnc2N)cc1,-26,69*,+
COC(=O)CSC1=C(C#N)C(c2ccc(C(C)C)cc2)CC(=O)N1 (stereo unspecified),-9,-14,x
O=C(NCN1CCCCC1)c1cccnc1,-8,9,x
COc1ccc(/C=N/NC(=O)Nc2cccc3nsnc23)c(OC)c1,x,39*,+
O=C(Oc1ccc2c(c1)OCO2)c1ccncc1,-6,13,x
CCOc1ccc2[nH]c(=O)c(CN(Cc3ccc(F)cc3)C(=O)c3ccco3)cc2c1,42,23,x
CN(C(=O)c1ccncc1)c1nnc(-c2ccccn2)s1,-3,108*,+
O=C(Nc1ccc2oc(-c3ccc4ccccc4c3)nc2c1)c1ccc2c(c1)OCCO2,x,36*,+
Clc1ccc(-c2cn3cccnc3n2)cc1,x,40*,+
CCOCC(=O)Nc1ccc(-c2cn3cccnc3n2)cc1,-8,106*,+
Cc1ccc2ccccc2[n+]1CCCS(=O)(=O)[O-],x,0,x

# High-throughput results from PubChem.
